From PubChem BioAssay (NCI) come the findings set out here.

About 83,000 compounds went through this panel and 20% of them were active in at least one assay; those are over-represented in the sample as a whole.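 Results are percent growth after 48 hours of single-concentration exposure. 100 means growth as in untreated cells, lower positive values show inhibition; negative values down to -100 show cell death.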 Calls of active or inactive are those of the source. Rule for the calls: active = growth percent below 10; inactive = the rest.

In the first experiment the test system is SNB-19 CNS. The experiment is described as follows: NCI-60 one-dose screen, 48 h (100 = growth as untreated, 0 = no growth, -100 = all killed). To be noted: 10 µM unless noted.
Turning to `COc1ccc(C(=O)/C=C/c2cn(Cc3ccc(Cl)cc3)c3ccccc23)cc1`, the growth was 82.4% (inactive).
`COC(=O)CCCCCCCCC1(C)C=CC(C(C)O)=CC1` (configuration not stated): the growth was 107% (inactive).
Still for that read-out and setting: for `COc1ccc(-c2nn(Cc3ccccc3)c3c2-c2oncc2CC3)cc1OC` the value was 104% (inactive).
For the molecule `COc1ccc(CNC(=O)COc2ccc(/C=N/Nc3nc4ccccc4s3)cc2)cc1`, the growth is 36.8% (inactive).

For a further experiment, the system named is U251 CNS. Described as above. The conditions noted are these: 10 µM unless noted.
`COc1ccc(NC(=O)c2sc3nc(C)c(C(O)c4ccc(OC)cc4)cc3c2N)cc1` (configuration not stated): the growth was 25.9% (inactive).
On to `N#Cc1c(NC(=O)c2cccc(Br)c2)sc2c1CCCC2`, for which the growth was 88.2% (inactive).
Still for that read-out and setting: next, `Clc1ccc(C2CC(c3cccc(Nc4ccncc4)c3)=NN2c2ccccc2)cc1` (configuration not stated): -11.4% (active); `O=C(OCc1nc2nc(Cl)nc(N3CCOCC3)c2[nH]1)n1ccnc1`: 1.06% (active); `CC(=O)O[C@]1(C(C)=O)CC[C@H]2[C@@H]3C=C(Cl)C4=CC(=O)CC[C@]4(C)[C@H]3CC[C@@]21C`: 106% (inactive).
As to `CC(=O)c1c[nH]c2ccc(-c3ccnc(Nc4ccc(NC(=O)C5CCCC5)c(CN5CCOCC5)c4)n3)cc12`, the growth is 10.7% (inactive).
For `O=C(N/N=C/c1cccnc1)c1ccccc1Nc1cccc(C(F)(F)F)c1`, the growth is 92.1% (inactive).
On the same count and under the same terms, next, `CN1CCN(CCCOc2ccc3ncnc(Nc4ccc(Oc5cccc(C(F)(F)F)c5)c(Cl)c4)c3c2)CC1`: -11% (active); `CN(C)Cc1c(-c2ccccc2)[nH]c2ccccc12`: 106% (inactive); `O=C(OC(OC(=O)c1cc(Cl)cc(Cl)c1)c1cccc2ccccc12)c1ccccc1` (configuration not stated): 98.3% (inactive).
With `CCC(C)C(N)C(=O)NNc1n[nH]c(=S)n1N` (configuration not stated), the growth was 101% (inactive).
As to `CC[C@H](C)[C@@H]1NC(=O)[C@H](Cc2ccc(O)cc2)N(C)C(=O)[C@H](Cc2ccccc2)NC(=O)CN(C)C(=O)[C@@H]2CCCN2C(=O)[C@@H](Cc2ccccc2)N(C)C(=O)[C@H](CC(C)C)NC1=O`, the growth is 6.02% (active).
Same read-out and setting: next, `C#CC(=O)Nc1cccc(Nc2nc3c(c(NCc4ccccc4)n2)CCCC3)c1`: -86.8% (active).
Still for that read-out and setting: for `CCCCCOc1ccc(/C=N/Nc2cc(C)nc3ccc(Br)cc23)cc1` the value was -65% (active); for `COc1ccc(OC)c(/C=C/[C@H]2O[C@@H](C)[C@H](O)[C@@H]2O)c1`, 94% (inactive).
Same read-out and setting: for `COc1ccc(C(=O)c2cc(C)c(OC)c(C)c2)c(OC)c1O` the value was 14.5% (inactive); for `C=C1C(=O)O[C@H]2[C@H]1CC/C(CNC(=O)/C=C/c1ccc(Br)cc1)=C\CC[C@@]1(C)O[C@@H]21`, -28.3% (active); for `O=C(c1ccccc1)N1N=C(c2ccc(-n3ccc(C(F)(F)F)n3)cc2)CC1c1ccc[nH]1` (configuration not stated), 86% (inactive).
As for `CS(=O)(=O)Nc1cc(-c2ccc3ncnc(Nc4ccc5[nH]ncc5c4)c3c2)cnc1Cl`, the growth is 64.9% (inactive).
For the molecule `Nc1ncc(C#Cc2cncc(NC(=O)c3cccc(C(F)(F)F)c3)c2)c2cccnc12`, the growth was 53.5% (inactive).
Same read-out and setting: next, `CCOC(=O)Oc1c(OC)cc(C(=O)O[C@@H]2C[C@@H]3CN4CCc5c([nH]c6cc(OC)ccc56)[C@H]4C[C@@H]3[C@H](C(=O)OC)[C@H]2OC)cc1OC`: 49.4% (inactive); `O=C1Nc2ccccc2/C1=C\c1cccc(/C=C2/C(=O)Nc3ccccc32)n1`: -98.1% (active); `NC(=O)CN1CCN(c2ccccc2Cl)CC1`: 111% (inactive).
Still for that read-out and setting: next, `CSc1nnc2c(=O)n(C)c(=O)n(C)c2n1`: 97.2% (inactive).
On the same count and under the same terms, for `NC(=O)c1cccc(-c2ccccc2N2CCCCC2)c1` the value was 98.3% (inactive); for `COc1cnccc1-c1nc2ccc3[nH]ncc3c2c2c1CCCC2`, 83.9% (inactive).
`c1ccc(-c2nnc(Nc3ccc4c(c3)OCCO4)o2)c(NCc2ccncc2)c1`: the growth was 20.5% (inactive).
As to `CNC(=O)Nc1ccc(-c2nc(N3CCOCC3)nc3c2cnn3C2CCOCC2)cc1`, the growth was 4.14% (active).
In the case of `O=C(N/N=C/c1ccc(O)c(O)c1)c1sc2ccccc2c1Cl`, the growth is 59.2% (inactive).
As for `COc1cc(C2CC(c3cccc(Nc4ccncc4)c3)=NN2c2ccccc2)cc(OC)c1OC` (configuration not stated), the growth was 19.7% (inactive).
The same measure, in the same setting: for `Nc1ccccc1NC(=O)c1ccc(CN2CCC/C(=C\c3cccc(Cl)c3)C2=O)cc1` the value was 13.7% (inactive); for `C[C@H]1[C@H](C)CC[C@]2(CO)CC[C@]3(C)C(=CC[C@@H]4[C@@]5(C)CCCNC(C)(C)[C@@H]5CC[C@]43C)[C@H]12`, -83.3% (active).
As to `O=c1[nH]nc(-c2ccc(Br)cc2)cc1Cc1ccc(O)cc1`, the growth was 105% (inactive).
